Among the data in PubChem BioAssay (NCI) are growth values, retold here.

Several values for one entry are separate records, joined by “and”; a condition that tells them apart may be missing. Equal values may be shown once. The panel holds about 83,000 compounds, 20% with a hit somewhere; the sample as a whole holds those more often.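 48-hour exposure, single concentration, 96-well plates; percent growth endpoint where 0 means no net growth. Active: below 10.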 Activity calls are given as the source filed them.

The subject of the first test is BT-549 breast. Briefly: NCI-60 one-dose screen, 48 h (100 = growth as untreated, 0 = no growth, -100 = all killed). The settings on record: 10 µM unless noted.
Turning to `COc1ccc(N=Nc2c(N)nn3c(-c4ccc(OC)c(OC)c4)ccnc23)cc1`, the growth is 65.6% (inactive).

On to `CC1=C(C)C(=O)C(NCCN2CCOCC2)=C(Br)C1=O`, for which the growth was 87.4% (inactive).

For `COc1ccc(Nc2ncnc3sc4c(c23)CCN(Cc2ccccc2)C4)cc1`, the growth is 38.8% (inactive).

As to `CCCCCCCCCc1ccc(C(=O)Nc2cc(C)ccc2C(=O)OC)cc1`, the growth is 129% (inactive).

For the compound `O=C(N/N=C/c1ccc(Cl)o1)c1[nH]c2ccc(Br)cc2c1-c1ccccc1`, the growth is -25.9% (active).

As for `O=C(N/N=C/c1occc1Br)c1[nH]c2ccc(Br)cc2c1-c1ccccc1`, the growth is -89.4% (active).

With `c1n[nH]cc1-c1nc2ccc3cn[nH]c3c2c2c1CCCC2`, the growth is 97.1% (inactive).

On to `Cc1ccc(C(=O)Nc2cc(-n3ccnc3)cc(C(F)(F)F)c2)cc1-n1cc(-c2cnc3cccnn23)nn1`, for which the growth is 247% (inactive).

Take `COc1ccc(-c2nc3ccc(-c4nnc(SCc5ccccc5)o4)cc3[nH]2)cc1`: the growth was -54% (active).

Regarding `Cc1ccc(C2CC(c3ccc(NC(=S)Nc4ccccc4)cc3)=NN2c2ccc(S(N)(=O)=O)cc2)cc1` (stereo unspecified), the growth was -10% (active).

Turning to `COc1ccc(C(=O)NNC(=O)CSc2nc3sc4c(c3c(=O)n2-c2ccc(Cl)cc2)CCCC4)cc1`, the growth is 34.5% (inactive).

Turning to `Cc1[nH]nc2ccc3nc(-c4cn[nH]c4C(F)(F)F)c4c(c3c12)CCCC4`, the growth was -82.4% (active).

With `CCC(=O)c1c2c(c3ccc4c5ccccc5ccc4n13)C(=O)c1ccccc1C2=O`, the growth was 114% (inactive).

Consider `Cn1cc(-c2cc3nc(-c4cn(C)c5ncc(Br)cc45)cc(N)n3n2)c2cc(F)ccc21`, for which the growth was 44.9% (inactive).

As to `COc1ccc(-c2cc(C(=O)OCc3ccc(Br)cc3)nn2-c2ccc(S(C)(=O)=O)cc2)cc1OC`, the growth is 74% (inactive).

As for `CCc1ccccc1-c1nc(CN[C@@H]2C[C@@H]3C[C@H]([C@H]2C)C3(C)C)c(C)o1`, the growth was -89.7% (active).

Turning to `O=C(CSc1nnc(-c2ccc(-c3nc4ccc(Cl)cc4[nH]3)cc2)o1)Nc1ccccc1`, the growth was 80% (inactive).

On to `CCCCCCCOc1ccc(S(=O)(=O)Nc2ccc(C)c(F)c2C(=O)O)cc1`, for which the growth was 103% (inactive).

Turning to `CCc1ccccc1NC(=O)N/C(N)=N/c1nc2ccccc2s1`, the growth was -12% (active).

Consider `OC(c1ccccc1)(c1ccccc1)C1CCN(c2ccc3nnc(Cl)n3n2)CC1`, for which the growth was 2.56% (active).

With `Cc1ccc(S(=O)(=O)N(CCn2ccnc2[N+](=O)[O-])CCn2ccnc2[N+](=O)[O-])cc1`, the growth was 119% (inactive).

Take `O=C(c1ccc(Cl)cc1)C1[C@H](c2ccccc2Cl)[C@@H](c2ccccc2)NC12C(=O)Nc1ccccc12` (stereo partly specified): the growth is -77.4% (active).

Regarding `CS(=O)(=O)Nc1cccc(-n2cnc3cc(-c4ccc(O)cc4)ccc32)c1`, the growth is 49.9% (inactive).

Regarding `CC(C)(C)C(=O)c1c2c(c3ccc4c5ccccc5ccc4n13)C(=O)c1ccccc1C2=O`, the growth is 101% (inactive).

As for `COc1ccc(CCC2NCCc3c(Br)c4c(c(OC)c32)OCO4)cc1` (stereo unspecified), the growth was -19% (active).

On to `O=C(Nc1ccc(Br)cc1)Nc1ccc(-c2ccc3c(c2)NC(=O)/C3=C\c2ccc[nH]2)cc1`, for which the growth is 17.2% (inactive).

Turning to `O=C(Nc1nc2ccccc2s1)Nc1ccccc1Cl`, the growth was 129% (inactive).

For the compound `CN(C)c1nc(NCCNS(=O)(=O)c2ccc(C(=O)/C=C/c3ccc(Cl)cc3)cc2)nc(N2CCOCC2)n1`, the growth was 12.8% (inactive).

On to `COc1cncc(-c2ccc3ncnc(N4CCc5ccc(Cl)cc54)c3c2)c1`, for which the growth is -72.1% (active).

With `CC(C)(C)c1ccc(OCc2nc3ccccc3n2-c2cccc(N)c2)cc1`, the growth was 73.6% (inactive) and 115% (inactive).

`Cc1ccc(S(=O)(=O)Nc2ccc(-c3ccc4c(c3)NC(=O)/C4=C\c3ccc[nH]3)cc2)cc1`: the growth was 63.7% (inactive).

For `N#CC1=C(c2ccco2)Nc2c(c(-c3ccccc3)nn2-c2ccccc2)C12C(=O)Nc1ccc(Cl)cc12` (stereo unspecified), the growth is 15.4% (inactive).

For the compound `CCOc1ccccc1NC(=O)N/C(N)=N/c1nc2ccccc2s1`, the growth was 23.1% (inactive).

Take `OC1CCC(Cn2c(C(F)(F)F)cc3c(Cl)ncnc32)CC1` (stereo unspecified): the growth was -37.7% (active).

Turning to `CC[C@]12C=CCN3CC[C@@]4(c5ccc(OC)cc5N(C)[C@H]4[C@@](O)(C(=O)OC)[C@@H]1OC(=O)CCC[P+](c1ccc(OC)cc1)(c1ccc(OC)cc1)c1ccc(OC)cc1)[C@@H]32`, the growth was -96.6% (active).

Turning to `COc1cc(C2CC(c3ccc(F)cc3)=Nc3c(N)nc(N)nc3N2)ccc1Oc1nc(Nc2ccc(F)cc2)nc(N(C)C)n1` (stereo unspecified), the growth was 51.3% (inactive).

As to `COC(=O)c1c(C(=O)OC)c2ccc3c4ccccc4ccc3n2c1C(=O)OC`, the growth is 113% (inactive).

Turning to `C[C@@H]1CN(c2ccc3ncc(C#Cc4cncc(C(=O)Nc5ccc(CN6CCN(C)CC6)c(C(F)(F)F)c5)c4)n3n2)C[C@@H](C)O1`, the growth was -75.4% (active).

The next test relates to MDA-MB-435 melanoma. Described as above. The settings on record: 10 µM unless noted.
For `COc1ccc(N=Nc2c(N)nn3c(-c4ccc(OC)c(OC)c4)ccnc23)cc1`, the growth was 81.9% (inactive).

With `CC1=C(C)C(=O)C(NCCN2CCOCC2)=C(Br)C1=O`, the growth is -87.5% (active).

For the compound `COc1ccc(Nc2ncnc3sc4c(c23)CCN(Cc2ccccc2)C4)cc1`, the growth was 82.1% (inactive).

Take `CCCCCCCCCc1ccc(C(=O)Nc2cc(C)ccc2C(=O)OC)cc1`: the growth is 105% (inactive).

For the compound `O=C(N/N=C/c1ccc(Cl)o1)c1[nH]c2ccc(Br)cc2c1-c1ccccc1`, the growth is -47.9% (active).

Turning to `O=C(N/N=C/c1occc1Br)c1[nH]c2ccc(Br)cc2c1-c1ccccc1`, the growth was -90.4% (active).

With `c1n[nH]cc1-c1nc2ccc3cn[nH]c3c2c2c1CCCC2`, the growth was 94.8% (inactive).

Regarding `Cc1ccc(C(=O)Nc2cc(-n3ccnc3)cc(C(F)(F)F)c2)cc1-n1cc(-c2cnc3cccnn23)nn1`, the growth was 63.4% (inactive).

As for `COc1ccc(-c2nc3ccc(-c4nnc(SCc5ccccc5)o4)cc3[nH]2)cc1`, the growth was -29.5% (active).

As to `Cc1ccc(C2CC(c3ccc(NC(=S)Nc4ccccc4)cc3)=NN2c2ccc(S(N)(=O)=O)cc2)cc1` (stereo unspecified), the growth was 23.6% (inactive).

Regarding `COc1ccc(C(=O)NNC(=O)CSc2nc3sc4c(c3c(=O)n2-c2ccc(Cl)cc2)CCCC4)cc1`, the growth was 93.4% (inactive).

On to `Cc1[nH]nc2ccc3nc(-c4cn[nH]c4C(F)(F)F)c4c(c3c12)CCCC4`, for which the growth is 21.6% (inactive).

Regarding `CCC(=O)c1c2c(c3ccc4c5ccccc5ccc4n13)C(=O)c1ccccc1C2=O`, the growth is -89.8% (active).

Turning to `Cn1cc(-c2cc3nc(-c4cn(C)c5ncc(Br)cc45)cc(N)n3n2)c2cc(F)ccc21`, the growth was 39.8% (inactive).

On to `COc1ccc(-c2cc(C(=O)OCc3ccc(Br)cc3)nn2-c2ccc(S(C)(=O)=O)cc2)cc1OC`, for which the growth is 89.8% (inactive).

Consider `CCc1ccccc1-c1nc(CN[C@@H]2C[C@@H]3C[C@H]([C@H]2C)C3(C)C)c(C)o1`, for which the growth was -79.5% (active).

Turning to `O=C(CSc1nnc(-c2ccc(-c3nc4ccc(Cl)cc4[nH]3)cc2)o1)Nc1ccccc1`, the growth is 17.5% (inactive).

For `CCCCCCCOc1ccc(S(=O)(=O)Nc2ccc(C)c(F)c2C(=O)O)cc1`, the growth was 102% (inactive).

Take `CCc1ccccc1NC(=O)N/C(N)=N/c1nc2ccccc2s1`: the growth is -46.7% (active).

Turning to `OC(c1ccccc1)(c1ccccc1)C1CCN(c2ccc3nnc(Cl)n3n2)CC1`, the growth is 42.1% (inactive).

In the case of `Cc1ccc(S(=O)(=O)N(CCn2ccnc2[N+](=O)[O-])CCn2ccnc2[N+](=O)[O-])cc1`, the growth is 98.7% (inactive).

For the compound `O=C(c1ccc(Cl)cc1)C1[C@H](c2ccccc2Cl)[C@@H](c2ccccc2)NC12C(=O)Nc1ccccc12` (stereo partly specified), the growth was -82.8% (active).

With `CS(=O)(=O)Nc1cccc(-n2cnc3cc(-c4ccc(O)cc4)ccc32)c1`, the growth was -37.6% (active).

For `CC(C)(C)C(=O)c1c2c(c3ccc4c5ccccc5ccc4n13)C(=O)c1ccccc1C2=O`, the growth was 103% (inactive).

For the compound `COc1ccc(CCC2NCCc3c(Br)c4c(c(OC)c32)OCO4)cc1` (stereo unspecified), the growth is -64.5% (active).

On to `O=C(Nc1ccc(Br)cc1)Nc1ccc(-c2ccc3c(c2)NC(=O)/C3=C\c2ccc[nH]2)cc1`, for which the growth was 39.7% (inactive).

On to `O=C(Nc1nc2ccccc2s1)Nc1ccccc1Cl`, for which the growth is 100% (inactive).

Take `CN(C)c1nc(NCCNS(=O)(=O)c2ccc(C(=O)/C=C/c3ccc(Cl)cc3)cc2)nc(N2CCOCC2)n1`: the growth was -53.6% (active).

On to `COc1cncc(-c2ccc3ncnc(N4CCc5ccc(Cl)cc54)c3c2)c1`, for which the growth is 53.6% (inactive).

For `CC(C)(C)c1ccc(OCc2nc3ccccc3n2-c2cccc(N)c2)cc1`, the growth is 70.5% (inactive) and 102% (inactive).

For `Cc1ccc(S(=O)(=O)Nc2ccc(-c3ccc4c(c3)NC(=O)/C4=C\c3ccc[nH]3)cc2)cc1`, the growth is 90.1% (inactive).

On to `N#CC1=C(c2ccco2)Nc2c(c(-c3ccccc3)nn2-c2ccccc2)C12C(=O)Nc1ccc(Cl)cc12` (stereo unspecified), for which the growth was 53.7% (inactive).

In the case of `CCOc1ccccc1NC(=O)N/C(N)=N/c1nc2ccccc2s1`, the growth was -21.6% (active).

As for `OC1CCC(Cn2c(C(F)(F)F)cc3c(Cl)ncnc32)CC1` (stereo unspecified), the growth is 8.29% (active).

Consider `CC[C@]12C=CCN3CC[C@@]4(c5ccc(OC)cc5N(C)[C@H]4[C@@](O)(C(=O)OC)[C@@H]1OC(=O)CCC[P+](c1ccc(OC)cc1)(c1ccc(OC)cc1)c1ccc(OC)cc1)[C@@H]32`, for which the growth is -76.9% (active).

Turning to `COc1cc(C2CC(c3ccc(F)cc3)=Nc3c(N)nc(N)nc3N2)ccc1Oc1nc(Nc2ccc(F)cc2)nc(N(C)C)n1` (stereo unspecified), the growth is 47% (inactive).

For the compound `COC(=O)c1c(C(=O)OC)c2ccc3c4ccccc4ccc3n2c1C(=O)OC`, the growth is 98.7% (inactive).

For `C[C@@H]1CN(c2ccc3ncc(C#Cc4cncc(C(=O)Nc5ccc(CN6CCN(C)CC6)c(C(F)(F)F)c5)c4)n3n2)C[C@@H](C)O1`, the growth is -96.4% (active).
